{"source": "the supplement of paper PMC9897528", "note": "Values without a mark were called inactive.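 Further: conidia screened in RPMI 1640 medium under 5% CO2, growth read by spectrophotometer, medium with 0.5% DMSO serving as the untreated reference.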", "data": [{"test_system": "Scedosporium aurantiacum CBS 136046", "experiment": "growth inhibition relative to DMSO control (OD600); higher = more antifungal activity, active = 80 or more; extreme values may be limits of the assay", "conditions": "5 µM; 72 h; 37 °C", "values": [{"smiles": "CCCCC(CC)CNC(=N)NC(=N)NCCCCCCNC(=N)NC(=N)NCC(CC)CCCC", "note": "(stereo not drawn)", "growth inhibition": "85% (active)"}, {"smiles": "O=C(O)c1ccccc1Sc1ncnc2sc3c(c12)CCC3", "growth inhibition": "1.9%"}, {"smiles": "COC(=O)Nc1nc2cc(Sc3ccccc3)ccc2[nH]1", "growth inhibition": "0.273%"}, {"smiles": "CCCCCCCCCN1C[C@@H](O)[C@H](O)[C@@H](O)[C@@H]1CO", "growth inhibition": "13.7%"}, {"smiles": "N=C(N)c1ccc(COc2ccc(Cl)cc2)cc1", "growth inhibition": "19.9%"}, {"smiles": "Cc1ccc(NC(=O)c2cc(Cl)ccc2O)cc1", "growth inhibition": "4.62%"}, {"smiles": "Clc1ccc(COC(Cn2ccnc2)c2ccc(Cl)cc2Cl)c(Cl)c1", "note": "(stereo not drawn)", "growth inhibition": "80.6% (active)"}, {"smiles": "C[C@H](Cn1cnc2c(N)ncnc21)OCP(=O)(O)O", "growth inhibition": "13.7%"}, {"smiles": "Nc1nc(-c2ccccc2)nc2[nH]nc(Nc3ccc(C(F)(F)F)cc3)c12", "growth inhibition": "16.5%"}, {"smiles": "CC(C)/N=c1\\cc2n(-c3ccc(Cl)cc3)c3ccccc3nc-2cc1Nc1ccc(Cl)cc1", "growth inhibition": "24.6%"}, {"smiles": "COc1cc(C(C(=O)NC2CCCCC2)N(C(=O)Cc2c[nH]c3ccccc23)c2ccc(C(C)C)cc2)cc(OC)c1OC", "note": "(stereo not drawn)", "growth inhibition": "6.79%"}, {"smiles": "NCCCc1ccccc1C(=O)Nc1ncc([N+](=O)O)s1", "growth inhibition": "0%"}, {"smiles": "COc1ccc2c(c1OC)C(=O)OC2C1c2c(cc3c(c2OC)OCO3)CCN1C", "note": "(stereo not drawn)", "growth inhibition": "14.1%"}, {"smiles": "C[C@@H]1O[C@@H]1P(=O)(O)O", "growth inhibition": "3.95%"}, {"smiles": "CC[C@H](CO)Nc1nc(NCc2ccccc2)c2ncn(C(C)C)c2n1", "growth inhibition": "10%"}, {"smiles": "Cc1ccc(N2CCC(CCOc3ccc(S(C)(=O)=O)cc3)CC2)nn1", "growth inhibition": "24.5%"}, {"smiles": "CN(C/C=C/C#CC(C)(C)C)Cc1cccc2ccccc12", "growth inhibition": "23.6%"}, {"smiles": "Cc1c(N)cccc1Cn1ccc(OCCc2cccs2)cc1=O", "growth inhibition": "2.23%"}, {"smiles": "CC[C@H](NC(=O)[C@H](C)NC)C(=O)N1C[C@@H](O)C[C@H]1Cc1c(-c2[nH]c3cc(F)ccc3c2C[C@@H]2C[C@H](O)CN2C(=O)[C@H](CC)NC(=O)[C@H](C)NC)[nH]c2cc(F)ccc12", "growth inhibition": "6.5%"}, {"smiles": "CC(C)Oc1ccc(-n2cnc3cc(/C=C\\c4ccc(C(C)(C)O)cc4)ccc32)cc1", "growth inhibition": "28.5%"}, {"smiles": "O=C1c2cccc3cccc(c23)C(=O)N1CC1CO1", "note": "(stereo not drawn)", "growth inhibition": "19.8%"}, {"smiles": "Cc1ccn2c(C(=O)NCc3ccccc3)c(C)nc2c1", "growth inhibition": "34%"}, {"smiles": "O=C(Nc1cccc(C2=NCCN2)c1)c1ccc(-c2ccc(C(=O)Nc3cccc(C4=NCCN4)c3)cc2)cc1", "growth inhibition": "1.73%"}, {"smiles": "CCC(CC)[C@H](NC(C)=O)[C@@H]1[C@H](O)[C@@H](C(=O)O)C[C@H]1NC(=N)N", "growth inhibition": "14.3%"}, {"smiles": "COc1ccc(C2CNC(=O)C2)cc1OC1CCCC1", "note": "(stereo not drawn)", "growth inhibition": "16.6%"}, {"smiles": "CS(=O)(=O)c1ccc(Oc2ccc(Cl)cc2)cc1", "growth inhibition": "15.2%"}, {"smiles": "CCOC(=O)N[C@@H]1CC[C@@H]2[C@@H](C1)C[C@H]1C(=O)O[C@H](C)[C@H]1[C@H]2/C=C/c1ccc(-c2cccc(F)c2)cn1", "growth inhibition": "44.3%"}, {"smiles": "CCCCN1C[C@H](O)[C@@H](O)[C@H](O)[C@H]1CO", "growth inhibition": "3.51%"}, {"smiles": "COc1ccc(COc2cc3oc(=O)c4cc(C(C)O)ccc4c3cc2OC)cc1", "note": "(stereo not drawn)", "growth inhibition": "2.35%"}, {"smiles": "CCCNc1ccc(S(=O)(=O)Nc2cc(C)on2)cc1", "growth inhibition": "0.262%"}, {"smiles": "NC(=S)N/N=C/c1ncccc1N", "growth inhibition": "23.2%"}, {"smiles": "NC(=O)c1nccn([C@@H]2O[C@H](CO)[C@@H](O)[C@H]2O)c1=O", "growth inhibition": "2%"}, {"smiles": "CCCCCc1ccc(C(=O)NCCn2cc(CCCCCc3c[nH]c(N)n3)nn2)cc1", "growth inhibition": "46%"}, {"smiles": "NC(=O)c1ccccc1NC(=O)c1ccc(C(=O)Nc2ccccc2C(N)=O)cc1", "growth inhibition": "11.5%"}, {"smiles": "CC(C)(C)c1cc(C(=O)/C(C#N)=N/Nc2cccc(Cl)c2)no1", "growth inhibition": "35.3%"}, {"smiles": "Clc1cc(Cl)c2c(c1)CCc1ccccc1C2n1ccnc1", "note": "(stereo not drawn)", "growth inhibition": "80.2% (active)"}, {"smiles": "COc1ccc(NC(=O)c2cc3ccccn3n2)cc1", "growth inhibition": "36.8%"}, {"smiles": "CCOC(=O)N1CCN(c2ccc(Cl)cc2)CC1", "growth inhibition": "10.6%"}]}]}
